In the supplement of paper PMC10849652:
About 8,800 targets were measured; listed, in parts, are those with a hit and a random draw of the rest. About 0.5% of all pairs of compound and target were hits.

Compound: C=CC(=O)N1CCC[C@@H](n2nc(-c3ccc(Oc4ccccc4)cc3)c3c(N)ncnc32)C1 [ibrutinib]
Assay: log2 fold change, soluble protein after heating vs DMSO (PISA); higher = thermal stabilisation; K562 lysate, 10 uM; active = over 0.2 and 3.5 SD of the protein, either way, in both replicates (recomputed)
Summary of the method: (§1)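 Quantification was by TMTpro 16plex LC-MS/MS with equalised channel sums, applied to the supernatant after 21,000xg for 90 min. Samples were crude K562 extract at 1 mg/mL protein in PBS pH 7.4 with 1 mM MgCl2, treated with 10 μM compound for 30 min, heated for 3 min across 48°C-58°C, pooled and brought to 0.5% NP-40 at 4°C. Values are log-two fold changes in thermal stability relative to solvent controls, from duplicates.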

UniProt Q96LT7, sequence (Q96LT7 whole entry, looked up): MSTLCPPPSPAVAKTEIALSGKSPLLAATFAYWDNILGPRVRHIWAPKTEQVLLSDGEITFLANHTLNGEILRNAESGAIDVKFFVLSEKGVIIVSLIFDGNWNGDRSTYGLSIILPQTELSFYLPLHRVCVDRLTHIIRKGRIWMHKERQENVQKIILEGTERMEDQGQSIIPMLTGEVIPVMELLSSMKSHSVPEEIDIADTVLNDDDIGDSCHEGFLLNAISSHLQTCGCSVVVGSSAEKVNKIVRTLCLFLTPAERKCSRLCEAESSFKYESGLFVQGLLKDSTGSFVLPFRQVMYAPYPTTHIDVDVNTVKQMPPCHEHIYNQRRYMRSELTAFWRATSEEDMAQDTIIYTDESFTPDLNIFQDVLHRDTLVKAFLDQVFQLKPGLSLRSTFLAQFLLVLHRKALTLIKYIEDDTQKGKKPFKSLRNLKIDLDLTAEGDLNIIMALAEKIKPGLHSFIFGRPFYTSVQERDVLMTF
UniProt Q9C0D2, sequence (Q9C0D2 whole entry, looked up): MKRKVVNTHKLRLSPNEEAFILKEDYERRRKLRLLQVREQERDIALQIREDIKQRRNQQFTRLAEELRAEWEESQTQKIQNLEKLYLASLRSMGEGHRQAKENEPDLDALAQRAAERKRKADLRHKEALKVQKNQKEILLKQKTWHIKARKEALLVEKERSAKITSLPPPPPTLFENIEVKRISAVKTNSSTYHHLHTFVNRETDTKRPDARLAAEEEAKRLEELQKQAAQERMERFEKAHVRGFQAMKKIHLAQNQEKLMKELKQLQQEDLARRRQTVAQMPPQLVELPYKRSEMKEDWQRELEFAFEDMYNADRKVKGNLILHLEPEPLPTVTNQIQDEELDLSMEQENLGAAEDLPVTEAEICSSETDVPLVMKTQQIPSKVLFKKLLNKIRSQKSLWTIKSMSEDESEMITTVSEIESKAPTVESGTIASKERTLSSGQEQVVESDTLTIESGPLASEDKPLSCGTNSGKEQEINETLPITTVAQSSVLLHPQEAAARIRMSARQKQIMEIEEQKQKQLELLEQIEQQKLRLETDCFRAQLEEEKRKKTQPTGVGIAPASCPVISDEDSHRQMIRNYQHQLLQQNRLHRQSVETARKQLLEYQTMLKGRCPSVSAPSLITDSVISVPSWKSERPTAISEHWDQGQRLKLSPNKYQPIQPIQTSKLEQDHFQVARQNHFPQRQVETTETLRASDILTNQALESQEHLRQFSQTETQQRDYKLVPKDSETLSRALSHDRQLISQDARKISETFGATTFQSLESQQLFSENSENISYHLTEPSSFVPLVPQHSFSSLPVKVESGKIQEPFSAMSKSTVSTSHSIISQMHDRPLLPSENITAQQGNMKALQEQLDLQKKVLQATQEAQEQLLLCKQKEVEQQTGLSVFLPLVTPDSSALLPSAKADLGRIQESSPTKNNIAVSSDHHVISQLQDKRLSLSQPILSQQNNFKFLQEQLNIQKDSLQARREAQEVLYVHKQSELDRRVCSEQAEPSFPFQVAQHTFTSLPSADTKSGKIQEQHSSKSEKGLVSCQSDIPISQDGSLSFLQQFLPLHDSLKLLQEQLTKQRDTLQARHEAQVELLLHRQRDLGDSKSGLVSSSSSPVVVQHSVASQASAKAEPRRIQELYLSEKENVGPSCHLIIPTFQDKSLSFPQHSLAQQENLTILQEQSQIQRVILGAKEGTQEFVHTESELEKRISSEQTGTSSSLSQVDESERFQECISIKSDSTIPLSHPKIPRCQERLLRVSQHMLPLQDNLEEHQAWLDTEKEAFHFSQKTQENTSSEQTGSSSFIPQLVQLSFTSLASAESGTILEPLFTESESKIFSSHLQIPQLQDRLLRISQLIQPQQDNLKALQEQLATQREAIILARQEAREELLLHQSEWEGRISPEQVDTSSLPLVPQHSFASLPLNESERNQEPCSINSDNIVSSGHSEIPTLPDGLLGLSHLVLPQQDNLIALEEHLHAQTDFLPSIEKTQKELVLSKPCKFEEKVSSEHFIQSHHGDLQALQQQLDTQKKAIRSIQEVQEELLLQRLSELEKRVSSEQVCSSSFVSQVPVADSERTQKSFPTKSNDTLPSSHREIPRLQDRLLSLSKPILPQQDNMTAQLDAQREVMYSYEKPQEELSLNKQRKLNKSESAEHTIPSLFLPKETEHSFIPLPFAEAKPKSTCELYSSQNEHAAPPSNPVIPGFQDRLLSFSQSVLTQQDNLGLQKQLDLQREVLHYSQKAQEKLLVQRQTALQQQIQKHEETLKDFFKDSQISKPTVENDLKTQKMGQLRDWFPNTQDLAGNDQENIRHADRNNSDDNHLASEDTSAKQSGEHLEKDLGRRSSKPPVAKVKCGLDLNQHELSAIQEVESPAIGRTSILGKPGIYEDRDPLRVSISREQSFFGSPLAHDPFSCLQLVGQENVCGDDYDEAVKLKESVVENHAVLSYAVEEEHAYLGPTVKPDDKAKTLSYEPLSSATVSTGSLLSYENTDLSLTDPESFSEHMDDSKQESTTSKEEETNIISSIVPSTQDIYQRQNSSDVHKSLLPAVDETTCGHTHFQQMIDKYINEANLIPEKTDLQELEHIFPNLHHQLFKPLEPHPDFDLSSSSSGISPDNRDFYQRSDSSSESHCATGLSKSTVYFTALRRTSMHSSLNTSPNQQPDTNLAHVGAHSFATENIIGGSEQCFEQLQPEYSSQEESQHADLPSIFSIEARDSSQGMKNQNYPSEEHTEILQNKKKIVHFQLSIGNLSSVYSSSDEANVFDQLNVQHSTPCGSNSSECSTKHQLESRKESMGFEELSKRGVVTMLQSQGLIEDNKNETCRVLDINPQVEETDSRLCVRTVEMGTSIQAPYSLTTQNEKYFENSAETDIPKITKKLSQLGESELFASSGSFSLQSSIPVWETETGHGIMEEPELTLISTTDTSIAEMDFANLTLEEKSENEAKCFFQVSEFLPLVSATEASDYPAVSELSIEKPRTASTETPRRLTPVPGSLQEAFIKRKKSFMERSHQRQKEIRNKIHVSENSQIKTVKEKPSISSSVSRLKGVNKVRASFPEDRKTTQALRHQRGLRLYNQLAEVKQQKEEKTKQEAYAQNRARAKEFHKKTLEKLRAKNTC
UniProt P55210, sequence (P55210 whole entry, looked up): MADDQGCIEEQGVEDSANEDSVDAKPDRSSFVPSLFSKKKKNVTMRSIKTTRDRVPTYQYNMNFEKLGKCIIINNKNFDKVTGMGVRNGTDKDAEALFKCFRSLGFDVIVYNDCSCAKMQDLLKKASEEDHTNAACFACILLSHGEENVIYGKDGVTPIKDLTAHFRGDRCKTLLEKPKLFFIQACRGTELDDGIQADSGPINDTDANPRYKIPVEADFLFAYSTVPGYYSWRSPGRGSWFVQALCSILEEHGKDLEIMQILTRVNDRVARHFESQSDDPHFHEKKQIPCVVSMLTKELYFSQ
UniProt P25440, sequence (P25440 whole entry, looked up): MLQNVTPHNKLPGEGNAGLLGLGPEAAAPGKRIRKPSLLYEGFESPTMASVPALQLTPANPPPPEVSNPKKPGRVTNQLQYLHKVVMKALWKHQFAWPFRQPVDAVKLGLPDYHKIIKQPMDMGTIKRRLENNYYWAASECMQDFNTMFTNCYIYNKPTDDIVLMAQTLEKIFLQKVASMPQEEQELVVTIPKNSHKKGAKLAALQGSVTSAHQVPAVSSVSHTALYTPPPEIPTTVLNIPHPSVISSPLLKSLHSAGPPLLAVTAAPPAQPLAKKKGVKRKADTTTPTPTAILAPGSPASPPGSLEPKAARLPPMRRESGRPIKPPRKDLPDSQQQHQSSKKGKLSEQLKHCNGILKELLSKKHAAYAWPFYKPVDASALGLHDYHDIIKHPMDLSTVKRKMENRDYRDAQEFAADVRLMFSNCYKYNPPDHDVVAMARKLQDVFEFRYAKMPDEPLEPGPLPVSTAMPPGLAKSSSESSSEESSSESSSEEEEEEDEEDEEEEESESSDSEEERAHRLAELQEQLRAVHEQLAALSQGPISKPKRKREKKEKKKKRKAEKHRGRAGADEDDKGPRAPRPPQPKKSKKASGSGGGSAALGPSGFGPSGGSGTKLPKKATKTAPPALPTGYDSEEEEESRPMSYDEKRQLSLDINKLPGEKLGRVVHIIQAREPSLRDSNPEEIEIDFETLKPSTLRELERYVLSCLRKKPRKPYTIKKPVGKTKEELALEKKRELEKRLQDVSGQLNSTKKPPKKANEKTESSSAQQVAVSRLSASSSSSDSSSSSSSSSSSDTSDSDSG
UniProt Q9BUK0, sequence (Q9BUK0 whole entry, looked up): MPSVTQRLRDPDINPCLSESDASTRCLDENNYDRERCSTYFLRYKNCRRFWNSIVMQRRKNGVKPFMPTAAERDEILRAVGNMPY
UniProt Q9UQ88, sequence (Q9UQ88 whole entry, looked up): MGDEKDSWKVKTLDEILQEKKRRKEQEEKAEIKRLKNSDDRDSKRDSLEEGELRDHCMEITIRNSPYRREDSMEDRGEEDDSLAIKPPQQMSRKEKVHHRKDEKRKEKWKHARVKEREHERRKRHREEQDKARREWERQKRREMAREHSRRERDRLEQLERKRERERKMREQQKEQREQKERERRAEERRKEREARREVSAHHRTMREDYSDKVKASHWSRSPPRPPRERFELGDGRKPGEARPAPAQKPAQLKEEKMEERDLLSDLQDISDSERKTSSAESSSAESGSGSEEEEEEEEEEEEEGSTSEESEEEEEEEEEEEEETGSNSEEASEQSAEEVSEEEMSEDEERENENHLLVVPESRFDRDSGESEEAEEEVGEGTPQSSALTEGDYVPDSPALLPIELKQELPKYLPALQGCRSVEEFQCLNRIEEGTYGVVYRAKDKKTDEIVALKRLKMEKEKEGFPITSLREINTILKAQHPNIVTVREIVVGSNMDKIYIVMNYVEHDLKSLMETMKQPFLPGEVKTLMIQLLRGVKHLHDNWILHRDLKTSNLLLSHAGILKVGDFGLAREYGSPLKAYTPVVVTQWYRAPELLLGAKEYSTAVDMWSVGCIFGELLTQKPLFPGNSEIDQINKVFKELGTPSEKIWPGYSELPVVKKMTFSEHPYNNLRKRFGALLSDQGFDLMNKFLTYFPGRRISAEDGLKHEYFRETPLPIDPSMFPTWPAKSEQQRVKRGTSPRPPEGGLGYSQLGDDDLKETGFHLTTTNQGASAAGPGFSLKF

Target | log2 fold change
CDK2 (UniProt P24941) | -0.031 (inactive)
CARHSP1 (UniProt H3BNU9) | 0.147 (inactive)
ATG4D (UniProt Q86TL0) | -0.086 (inactive)
CASP7 isoform 3 (UniProt P55210) | 0 (inactive)
BRD2 isoform 2 (UniProt P25440) | 0.074 (inactive)
CAPNS1 (UniProt U3KPR7) | 0.034 (inactive)
C15orf39 (UniProt Q6ZRI6) | -0.141 (inactive)
ATE1 (UniProt O95260) | 0.081 (inactive)
CCND3 (UniProt P30281) | 0.122 (inactive)
CEP128 (UniProt Q6ZU80) | 0.166 (inactive)
C3AR1 (UniProt Q16581) | 0.018 (inactive)
CHCHD7 isoform 4 (UniProt Q9BUK0) | -0.109 (inactive)
C9orf72 (UniProt Q96LT7) | -0.079 (inactive)
C6orf120 (UniProt Q7Z4R8) | 0.013 (inactive)
C8orf88 (UniProt P0DMB2) | -0.004 (inactive)
BICRA (UniProt Q9NZM4) | -0.053 (inactive)
CDK11A (UniProt Q9UQ88) | 0.022 (inactive)
CENPV (UniProt Q7Z7K6) | 0.036 (inactive)
BUD13 (UniProt Q9BRD0) | 0.07 (inactive)
CASC1 (UniProt Q6TDU7) | 0.24 (inactive)
ATPSCKMT (UniProt Q6P4H8) | -0.042 (inactive)
BNIP3 (UniProt Q12983) | 0.04 (inactive)
CEP57L1 (UniProt Q8IYX8) | -0.039 (inactive)
CCDC130 (UniProt P13994) | -0.232 (inactive)
CEP295 isoform 3 (UniProt Q9C0D2) | -0.182 (inactive)
B3GALT6 (UniProt Q96L58) | -0.025 (inactive)

Compound: CC(=O)c1cnc2ccc(-c3cc(Cl)c(O)c(Cl)c3)nc2c1N[C@H]1CC[C@H](CN(C)C)CC1
Assay: as above
Summary of the method: as §1

Target | log2 fold change
CDK2 (UniProt P24941) | 0.362 (active)
CARHSP1 (UniProt H3BNU9) | -0.005 (inactive)
BAHCC1 (UniProt Q9P281) | -0.045 (inactive)
CASP7 isoform 3 (UniProt P55210) | 0.125 (inactive)
BRD2 isoform 2 (UniProt P25440) | -0.041 (inactive)
CAPNS1 (UniProt U3KPR7) | -0.007 (inactive)
CCAR2 (UniProt G3V119) | 0.017 (inactive)
ATE1 (UniProt O95260) | -0.025 (inactive)
CHCHD7 isoform 4 (UniProt Q9BUK0) | 0.008 (inactive)
C9orf72 (UniProt Q96LT7) | -0.004 (inactive)
C6orf120 (UniProt Q7Z4R8) | -0.017 (inactive)
CAPNS1 (UniProt K7ES78) | 0.028 (inactive)
BICRA (UniProt Q9NZM4) | -0.093 (inactive)
CHD4, A0A2R8Y521 | -0.049 (inactive)
CDK11A (UniProt Q9UQ88) | 0.414 (active)
CDC25A (UniProt P30304) | -0.009 (inactive)
BNIP3 (UniProt Q12983) | 0.048 (inactive)
CDKL5 (UniProt O76039) | 0.088 (inactive)
CEP295 isoform 3 (UniProt Q9C0D2) | -0.048 (inactive)
CDC14A isoform 2 (UniProt Q9UNH5) | 0.107 (inactive)
CANX (UniProt D6RHJ3) | -0.013 (inactive)
